Test results reported in PubChem BioAssay (NCATS).
Inconclusive results are not listed. A call without a number means that no potency is given here. Active and inactive are the calls of the source. Calls follow the shape of the dose curve; as a rule, active = well fitted cell-killing curve with a large enough effect; inconclusive = small, poorly fitted or top-dose-only effect; inactive = flat fitted curve, though single readings scatter.

assay: qHTS of pediatric cancer cell lines to identify multiple opportunities for drug repurposing: Primary screen for TC32 cells (AID 1347089); details: TC32 Ewing sarcoma viability, CellTiter-Glo luminescence, 48 h; series mostly up to 45.8 µM; also: nearly all actives have a fitted effect of over 60% in size
Source text: Drug repurposing or repositioning has been offered as a strategy for drug development in oncology programs. This approach has special potential for childhood cancers and other rare or orphan diseases, where the expected return on new drug development has been a disincentive to pharmaceuticals.
In this project we exploit the poly-pharmacology of drugs to discover new indications via phenotypic screening of a panel of 19 well-characterized cell lines derived from solid tumors seen in children and adolescents. The goal is to identify approved drugs with previously unrecognized anticancer properties that has the potential to reveal new mechanisms and biological processes involved in carcinogenesis or drug resistance. We employed a titration-based paradigm (quantitative high-throughput screening or qHTS), where all compounds were tested at multiple concentrations for their effect on cell viability. Concentration-response curves (CRCs) were derived directly from the primary screen, and both potency and efficacy values were used to identify compounds with robust bioactivity profiles. We screened the NIH Chemical Genomics Center (NCGC) Pharmaceutical Collection (NPC) and Mechanism Interrogation Plate (MIPE) small molecule collections of approved and investigational compounds against these cell lines; and measured metabolically active cells after 48 hours of compound treatment as a proxy for cell viability.
Assay Submitter: Nathalia J. Martinez, National Center for Advancing Translational Sciences, National Institutes of Health, Rockville, MD, USA; email: natalia.martinez@nih.gov
[1] Shen, M et al. Quantitative high-throughput phenotypic screening of pediatric cancer cell lines identifies multiple opportunities for drug repurposing. Oncotarget 2017 Dec 19;9(4):4758-4772. PMID 29435139.
The cells were obtained from University of North Carolina (UNC), Pediatric Preclinical Testing Program (PPT), and Coriell Institute (CI).
qHTS cell viability assay:
Cells were assayed in growth media at a density of 500-1,000 cells/well. Five microliters of cells were dispensed into 1,536-well, white, solid-bottom, TC-treated plates (Greiner Bio One) using a multidrop dispenser and incubated at 37 degrees C, 5% CO2, under a humidified atmosphere for 5 hours. Twenty-three nanoliters of compounds and controls (neutral control DMSO or positive control bortezomib at final concentration of 2.3 uM) were subsequently transferred by Kalypsys pintool. For primary screens, the MIPE collection was tested at 11-point dilutions (final concentrations range from 0.78 nM to 46 µM) and the NPC collection at 8-point dilutions (final concentrations range from 0.59 nM to 46 µM). Compounds tested in follow-up screens were assayed at 11-point dilutions. Cells were incubated for 48 hours, followed by addition of 3 uL of CellTiter-Glo (Promega). After a 15min incubation at room temperature, samples were analyzed for luminescence intensity using a ViewLux High-throughput CCD imager equipped with clear filters.
Potency is read from the fitted curve at half-maximal effect.

Row | SMILES | Potency
1 | CC(C)[N+](C)(CCC(C(N)=O)(c1ccccc1)c1ccccc1)C(C)C | inactive
2 | CCN(CC)Cc1nccn1-c1ccc([N+](=O)[O-])cc1C(=O)c1ccccc1Cl | inactive
3 | Clc1ccc(C(OCCN2CCCCC2)c2ccccc2)cc1 (stereo not given) | inactive
4 | CCC(=O)C(CCN(C)C)(c1ccccc1)c1ccccc1 | inactive
5 | Cc1ccc(N=CN(C)C=Nc2ccc(C)cc2C)c(C)c1 | inactive
6 | C[C@@H]1CC[C@H]2[C@@H](C)C(=O)O[C@@H]3O[C@@]4(C)CC[C@@H]1[C@]32OO4 | inactive
7 | CC1COC2(c3ccccc3Cl)c3cc(Cl)ccc3NC(=O)CN12 (stereo not given) | inactive
8 | C[N+]1(C)[C@@H]2CC[C@H]1CC(OC(=O)C(CO)c1ccccc1)C2 (stereo not given in full) | inactive
9 | O=c1n(Cl)c(=O)n(Cl)c(=O)n1Cl | inactive
10 | CCC1(c2cccc(O)c2)CCCCN(C)C1 (stereo not given) | inactive
11 | CCOC(=O)C1(c2ccccc2)CCN(CCc2ccc(N)cc2)CC1 | inactive
12 | COP(=O)(OC)OC=C(Cl)Cl | inactive
13 | OC(O)C(Cl)(Cl)Cl | inactive
14 | CCCC[N+]1(C)[C@@H]2CC(OC(=O)[C@H](CO)c3ccccc3)C[C@H]1[C@@H]1O[C@@H]12 (stereo not given in full) | inactive
15 | CCS(=O)(=O)C(C)(C)S(=O)(=O)CC | inactive
16 | CC(C)NCC(O)c1ccc(N)c(C#N)c1 (stereo not given) | inactive
17 | CCCC(C)C1(CC)C(=O)N=C(S)NC1=O (stereo not given) | inactive
18 | C[C@H](N)[C@H](O)c1ccc(O)c(O)c1 | inactive
19 | CC(Cc1ccccc1)NCc1ccccc1Cl (stereo not given) | inactive
20 | CCOC(=O)c1ncn2c1CN(C)C(=O)c1c(I)cccc1-2 | inactive

Row | SMILES | Potency
21 | CC[n+]1c(-c2ccccc2)c2cc(N)ccc2c2ccc(N)cc21 | 8.36 µM (active)
22 | CN(C)CCc1c[nH]c2cccc(O)c12 | inactive
23 | C[C@H]1C(=O)O[C@@H]2CCN3CC=C(COC(=O)[C@](C)(O)[C@]1(C)O)[C@H]23 | inactive
24 | CNC(=O)NC(O)C(Cl)(Cl)Cl (stereo not given) | inactive
25 | O=C(CCl)c1ccc(Cl)cc1Cl | inactive
26 | CN1C(=O)CN=C(c2ccccc2)c2cc(Cl)ccc21 | inactive
27 | CCCN(CCC)CCc1c[nH]c2ccccc12 | inactive
28 | C=CCOC(Cn1ccnc1)c1ccc(Cl)cc1Cl (stereo not given) | inactive
29 | CCN(Cc1ccc(Cl)nc1)/C(=C/[N+](=O)[O-])NC | inactive
30 | Cc1ncc2n1-c1ccc(Cl)cc1C(c1ccccc1F)=NC2 | inactive
31 | COc1cc(C[C@@H](C)N)c(OC)cc1C | inactive
32 | COc1ccc(CN2CCNCC2)c(OC)c1OC | inactive
33 | C[C@@H]1CN(C2CCC(C#N)(c3ccc(F)cc3)CC2)CC[C@]1(C(=O)O)c1ccccc1 (stereo not given in full) | inactive
34 | Sc1ccccc1Cl | inactive
35 | Nc1ccc(N)cc1 | inactive
36 | CN1CCC(N(Cc2ccccc2)c2ccccc2)CC1 | inactive
37 | CC(C)=C[C@@H]1[C@@H](C(=O)OCc2coc(Cc3ccccc3)c2)C1(C)C | inactive
38 | O=C1NCN(c2ccccc2)C12CCN(CCCOc1ccc(F)cc1)CC2 | inactive
39 | O=C(O)Cc1ccccc1 | inactive
40 | CC(Cc1ccccc1)NCCCCl (stereo not given) | inactive
